The source of these data is PubChem BioAssay (Tox21).

Molecules are shown by their SMILES. Several values for one entry are separate records, joined by “and”; a condition that tells them apart may be missing. Equal values may be shown once. Values without a mark were called inactive. Inconclusive results are not listed. Activity calls are given as the source filed them. Unless noted, calls follow the shape of the dose curve; as a rule, active = well fitted curve in the direction sought with a large enough effect in the repeat runs; inconclusive = weak or mixed curves; inactive = no such curve, though single readings can be large; an effect the other way counts as inactive or inconclusive.

The target in test [1] is Progesterone receptor (Homo sapiens) (UniProt P06401). Briefly: qHTS assay to identify small molecule agonists of the progesterone receptor (PR) signaling pathway (AID 1346784; calls by dose curve; also: nearly all actives have a fitted effect of over 30% in size). In a few lines:
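Beta-lactamase reporter read-out: after 16 hr compound treatment at 37C and a further 2 hr at room temperature with LiveBLAzer B/G FRET substrate, fluorescence was measured in PR-UAS-bla HEK 293T cells grown in 2% charcoal-stripped serum.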

For test [2] the target is unchanged. Briefly: qHTS assay to identify small molecule antagonists of the progesterone receptor (PR) signaling pathway (AID 1346795; active = well fitted inhibition curve with a large enough effect in the signal ratio in the repeat runs, not every such curve was filed as active; the % refers to the signal ratio; also: potency is read from the fitted curve at half-maximal effect). In a few lines: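 Read-out is fluorescence from the LiveBLAzer B/G FRET substrate, cleaved by a UAS-controlled beta-lactamase in PR-UAS-bla HEK293T cells after 16 hr exposure to compound plus 1 nM promegestone (final), followed by 2 hr at room temperature.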

A short description of test [3]: qHTS assay to identify small molecule antagonists of the progesterone receptor (PR) signaling pathway - cell viability counter screen (AID 1346798). Also: nearly all actives have a fitted effect of over 50% in size. Also: potency is read from the fitted curve at half-maximal effect. In a few lines: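 HEK293T PR-UAS-bla, 2% charcoal-stripped FBS; 4 hr pre-plate; cpd + R5020, 16 h 37C; LiveBLAzer read first; then CellTiter-Glo 30 min RT, luminescence.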
A short description of test [4]: qHTS assay to identify small molecule agonists of the progesterone receptor (PR) signaling pathway - cell viability counter screen (AID 1346799; calls by dose curve; also: nearly all actives have a fitted effect of over 45% in size; also: potency is read from the fitted curve at half-maximal effect). Put shortly: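 Luminescence from CellTiter-Glo, added after the beta-lactamase FRET read in the same wells, gave cytotoxicity in PR-UAS-bla HEK293T cells treated with compounds for 16 hr at 37C.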
Test [5] is described as follows: qHTS assay to identify small molecule antagonists of the TGF-beta/Smad signaling pathway - cell viability counter screen (AID 1346824). Also: nearly all actives have a fitted effect of over 50% in size. Also: potency is read from the fitted curve at half-maximal effect. In a few lines:
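SBE-bla HEK 293T cells, incubated overnight, then compound plus 0.25 ng/mL TGF-beta1 (stock added) for 5 hr at 37 C. Viability was read in the same wells by CellTiter-Glo luminescence after 30 min at room temperature.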

Test [6] can be described thus: qHTS assay to identify small molecule agonists of the TGF-beta/Smad signaling pathway (AID 1346859; active = well fitted activation curve with a large enough effect in the signal ratio in the repeat runs, not every such curve was filed as active; the % refers to the signal ratio; also: series mostly up to about 77 µM). In a few lines: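 SBE-bla HEK 293T, 4,000 cells/well, plated o/n; cpd in DMSO, 5 hr, 37 C/5% CO2; B/G FRET substrate 2 hr RT; ex 405, em 460/530 nm.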
Test [7] has as its target Thyrotropin-releasing hormone receptor (Homo sapiens) (UniProt P34981). The test can be described thus: qHTS assay to identify small molecule agonists of the thyrotropin-releasing hormone receptor (TRHR) signaling pathway (AID 1346891; calls by dose curve; also: series mostly up to about 58 µM). In a few lines: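 Intracellular calcium rise, read as fluorescence every second for 3 min, served as the agonist signal in dye-loaded HEK293 cells expressing TRHR; each compound ran at 15 concentrations in triplicate.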

A short description of test [8]: Human pregnane X receptor (PXR) small molecule agonists, qHTS cell viability counter screen (AID 1346977). Also: nearly all actives have a fitted effect of over 50% in size. Also: potency is read from the fitted curve at half-maximal effect. Put shortly:
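PXR-Luc HepG2, 2,000 cells/well, 5% charcoal-stripped FBS; 5hr settle; cpd 24hr, 37C/5% CO2; CellTiter-Fluor at 23hr, read 1hr later (fluorescence).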

Test [9] is described as follows: Caspase-3/7 induction in HepG2 cells by small molecules, qHTS assay (AID 1346978). Also: nearly all actives have a fitted effect of over 15% in size. Also: potency is read from the fitted curve at half-maximal effect. In a few lines: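 Wild-type HepG2 cells, 2,000/well, settled 5 hr at 37 C and 5% CO2, then compound-treated for 17 hr; caspase-3/7 activity read by luminescent Caspase-Glo 3/7 after 30 min at room temperature.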
Test [10] in a line: Caspase-3/7 induction in CHO-K1 cells by small molecules, qHTS cell viability counter screen (AID 1346979). Also: nearly all actives have a fitted effect of over 35% in size. Also: potency is read from the fitted curve at half-maximal effect. Put shortly: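 Cells (CHO-K1, wild type) are plated at 1,500 per well and incubated 5hr. Test compounds in DMSO are then pinned in, followed by 16hr at 37C and 5% CO2. Viability is read by CellTiter-Fluor fluorescence after 1hr.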
A short description of test [11]: Caspase-3/7 induction in CHO-K1 cells by small molecules, qHTS assay (AID 1346980). Also: nearly all actives have a fitted effect of over 15% in size. In a few lines:
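Wild-type CHO-K1 cells exposed to compounds for 17hr at 37 C, 5% CO2. Caspase-3/7 activity then measured by Caspase-Glo 3/7 luminescence after 30min at room temperature.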

Test [12] in a line: Caspase-3/7 induction in HepG2 cells by small molecules, qHTS cell viability counter screen (AID 1346981). Also: nearly all actives have a fitted effect of over 30% in size. Also: potency is read from the fitted curve at half-maximal effect. In a few lines: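 Multiplexed with the caspase-3/7 assay: HepG2 cells, 16 hr compound treatment, CellTiter-Fluor viability detection by fluorescence.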
The target in test [13] is Nuclear receptor subfamily 1 group I member 2 (Homo sapiens) (UniProt O75469). The test can be described thus: Human pregnane X receptor (PXR) small molecule agonists, qHTS assay (AID 1346982). Also: nearly all actives have a fitted effect of over 35% in size. Also: potency is read from the fitted curve at half-maximal effect. Put shortly:
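We seeded PXR-Luc HepG2 cells in assay medium containing 5% charcoal-stripped FBS, added compounds 5 hr later, incubated 24 hr, and read luminescence with ONE-Glo reagent.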

Test [14] concerns the target Acetylcholinesterase (Homo sapiens) (UniProt P22303). The test can be described thus: Acetylcholinesterase (AChE) small molecule antagonists: colormetric cell-based qHTS assay (AID 1347395; calls by dose curve; also: nearly all actives have a fitted effect of over 30% in size). Put shortly:
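Colorimetric read-out: DTNB detects thiocholine released when cellular AChE in SH-SY5Y cells hydrolyses acetylthiocholine. Cells attached overnight, received compound for 30 min at 37 C, then substrate mix for 90 min at 37 C.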

Test [15] can be described thus: qHTS assay to identify small molecule agonists of the estrogen receptor alpha (ER-alpha) signaling pathway in the presence of an antagonist - cell viability counter screen (AID 1259386).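 Also: cells exposed to compounds for 22 h at 37 °C before the viability read; nearly all actives have a fitted effect of over 30% in size.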 Also: potency is read from the fitted curve at half-maximal effect. In a few lines:
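ICI-182,780 at 10.0nM final accompanies the compound titration (15 concentrations, 22hr, 37C) on VM7Luc4E2 cells. The CellTiter-Fluor fluorescence readout runs in the same wells as the luciferase assay.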

Test [16] is described as follows: qHTS assay to identify small molecule agonists of the TGF-beta/Smad signaling pathway - cell viability counter screen (AID 1346829). Also: top concentration of the series differs between compounds; nearly all actives have a fitted effect of over 45% in size. Put shortly: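 Here the cytotoxicity of library compounds is measured in SBE-bla HEK 293T cells treated for 5 hr, using CellTiter-Glo added to wells already read for the beta-lactamase reporter.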
Test [17] has as its target Thyrotropin-releasing hormone receptor (Homo sapiens) (UniProt P34981). Briefly: qHTS assay to identify small molecule antagonists of the thyrotropin-releasing hormone receptor (TRHR) signaling pathway (AID 1346877; active = well fitted inhibition curve with a large enough effect in the repeat runs, not every such curve was filed as active; also: series mostly up to about 51 µM). Put shortly:
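Screening used HEK293 cells engineered with TRHR, with a brief 5 min room-temperature compound exposure preceding addition of TRH to 1 nM. The read-out was kinetic calcium-dye fluorescence, concentration-response from 15 doses in triplicate.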

In test [18] the target is Nuclear receptor subfamily 1 group I member 2 (Rattus norvegicus) (UniProt Q9R1A7). The test can be described thus: Rat pregnane X receptor (rPXR) activation by small molecules, qHTS assay (AID 1346983). Also: nearly all actives have a fitted effect of over 20% in size. The settings on record: rPXR luciferase reporter cells, One-Glo luminescence, 24 h; active compounds read high. In a few lines: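 Cell-based rPXR activation assay: rPXR cells, 2,000 per well, rested 5hr at 37 C, then exposed to compounds in DMSO for 24 hr at 37 C. Luciferase activity read by One-Glo luminescence after 30 min at room temperature.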
Sequence of Nuclear receptor subfamily 1 group I member 2 (Rattus norvegicus) (Q9R1A7 whole entry, looked up): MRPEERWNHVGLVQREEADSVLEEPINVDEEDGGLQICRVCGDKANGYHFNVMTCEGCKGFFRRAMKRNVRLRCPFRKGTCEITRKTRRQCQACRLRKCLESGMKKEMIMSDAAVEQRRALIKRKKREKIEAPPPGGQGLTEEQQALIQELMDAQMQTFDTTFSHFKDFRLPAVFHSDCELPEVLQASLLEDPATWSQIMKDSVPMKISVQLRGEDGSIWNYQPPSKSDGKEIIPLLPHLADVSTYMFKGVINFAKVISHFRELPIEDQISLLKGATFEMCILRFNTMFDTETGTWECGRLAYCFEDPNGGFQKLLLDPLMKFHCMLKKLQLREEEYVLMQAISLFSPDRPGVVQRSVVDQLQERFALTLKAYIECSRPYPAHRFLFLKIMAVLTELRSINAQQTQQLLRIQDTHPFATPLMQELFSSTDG
% is scaled to controls: 0 for no effect and ±100 for the full control effect.

Sequence of Acetylcholinesterase (Homo sapiens) (P22303 whole entry, looked up): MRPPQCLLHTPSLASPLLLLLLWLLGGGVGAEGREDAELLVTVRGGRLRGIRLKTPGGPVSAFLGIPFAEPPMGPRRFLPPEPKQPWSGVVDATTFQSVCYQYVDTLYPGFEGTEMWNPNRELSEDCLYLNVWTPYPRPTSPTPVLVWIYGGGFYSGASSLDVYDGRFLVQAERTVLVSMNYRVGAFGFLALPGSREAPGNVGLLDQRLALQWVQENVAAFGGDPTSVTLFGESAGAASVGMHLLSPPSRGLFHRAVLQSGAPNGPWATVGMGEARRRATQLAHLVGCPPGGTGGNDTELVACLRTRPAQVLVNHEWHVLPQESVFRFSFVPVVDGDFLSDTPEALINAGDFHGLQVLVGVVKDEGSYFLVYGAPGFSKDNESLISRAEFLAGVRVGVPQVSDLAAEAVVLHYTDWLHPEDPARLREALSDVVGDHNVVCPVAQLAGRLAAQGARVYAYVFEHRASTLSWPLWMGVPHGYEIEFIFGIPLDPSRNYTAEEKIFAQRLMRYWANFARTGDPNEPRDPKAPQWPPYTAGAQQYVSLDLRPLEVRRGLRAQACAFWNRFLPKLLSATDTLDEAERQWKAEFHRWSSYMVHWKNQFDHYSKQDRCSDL
Sequence of Nuclear receptor subfamily 1 group I member 2 (Homo sapiens) (O75469 whole entry, looked up): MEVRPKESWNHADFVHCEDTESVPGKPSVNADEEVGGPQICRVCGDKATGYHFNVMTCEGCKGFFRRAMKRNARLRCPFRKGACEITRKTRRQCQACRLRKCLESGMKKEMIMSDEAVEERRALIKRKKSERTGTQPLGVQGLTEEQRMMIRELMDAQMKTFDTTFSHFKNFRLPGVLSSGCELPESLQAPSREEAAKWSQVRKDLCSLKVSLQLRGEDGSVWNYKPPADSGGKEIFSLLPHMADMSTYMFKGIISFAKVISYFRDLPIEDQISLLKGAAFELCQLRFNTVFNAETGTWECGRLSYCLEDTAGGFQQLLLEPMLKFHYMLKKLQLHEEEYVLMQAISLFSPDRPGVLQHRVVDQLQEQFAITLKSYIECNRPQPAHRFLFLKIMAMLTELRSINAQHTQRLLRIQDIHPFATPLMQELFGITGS
Sequence of Thyrotropin-releasing hormone receptor (Homo sapiens) (P34981 whole entry, looked up): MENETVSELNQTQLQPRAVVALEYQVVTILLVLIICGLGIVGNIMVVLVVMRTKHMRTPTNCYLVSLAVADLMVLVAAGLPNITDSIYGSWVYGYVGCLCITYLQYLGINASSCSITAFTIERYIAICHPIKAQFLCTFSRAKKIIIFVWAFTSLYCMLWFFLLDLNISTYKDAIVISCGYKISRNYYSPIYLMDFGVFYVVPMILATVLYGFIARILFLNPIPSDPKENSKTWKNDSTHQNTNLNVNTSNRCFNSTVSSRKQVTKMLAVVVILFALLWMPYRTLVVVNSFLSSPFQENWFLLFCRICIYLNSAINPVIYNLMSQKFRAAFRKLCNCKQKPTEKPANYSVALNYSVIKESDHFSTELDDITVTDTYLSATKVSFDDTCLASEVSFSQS
Sequence of Progesterone receptor (Homo sapiens) (P06401 whole entry, looked up): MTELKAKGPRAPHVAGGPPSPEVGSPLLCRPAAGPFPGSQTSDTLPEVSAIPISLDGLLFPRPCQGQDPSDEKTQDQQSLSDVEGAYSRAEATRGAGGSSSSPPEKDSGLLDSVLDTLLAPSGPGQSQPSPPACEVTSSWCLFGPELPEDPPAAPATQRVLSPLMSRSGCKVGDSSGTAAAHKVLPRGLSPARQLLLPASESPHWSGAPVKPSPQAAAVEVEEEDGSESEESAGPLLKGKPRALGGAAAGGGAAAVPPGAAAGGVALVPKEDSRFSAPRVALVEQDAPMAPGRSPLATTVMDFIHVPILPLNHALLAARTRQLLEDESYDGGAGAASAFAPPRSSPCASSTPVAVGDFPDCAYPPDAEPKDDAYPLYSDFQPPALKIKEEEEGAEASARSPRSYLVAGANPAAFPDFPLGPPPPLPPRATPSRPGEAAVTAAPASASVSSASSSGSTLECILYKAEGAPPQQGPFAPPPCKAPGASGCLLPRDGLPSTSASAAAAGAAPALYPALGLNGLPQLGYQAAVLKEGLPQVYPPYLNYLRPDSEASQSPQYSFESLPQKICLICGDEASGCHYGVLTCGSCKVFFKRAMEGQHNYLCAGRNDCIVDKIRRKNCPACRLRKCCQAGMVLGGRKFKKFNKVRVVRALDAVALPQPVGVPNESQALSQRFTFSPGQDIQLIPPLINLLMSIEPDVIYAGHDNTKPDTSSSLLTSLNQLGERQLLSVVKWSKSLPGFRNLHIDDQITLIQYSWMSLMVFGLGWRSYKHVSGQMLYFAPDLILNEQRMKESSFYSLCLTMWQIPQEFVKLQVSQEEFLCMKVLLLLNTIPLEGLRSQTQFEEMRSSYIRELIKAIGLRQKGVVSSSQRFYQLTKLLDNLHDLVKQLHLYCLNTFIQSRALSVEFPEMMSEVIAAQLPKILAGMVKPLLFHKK

As for `CCCCCCCCn1sccc1=O`, the Potency entry in test [1], in test [11] and in test [14] was “inactive” in each case. The Potency in test [2] was 34.4 µM (active) and 1.43 µM (active); in test [3], 48.7 µM (active) and 1.14 µM (active); in test [4], 43.4 µM (active); in [5], 49.1 µM (active) and 51.3 µM (active); in [8] it was 50.1 µM (active) and 25.5 µM (active); in [9] it was 25.5 µM (active). The Potency in test [10] was 12.2 µM (active) and 11.4 µM (active); in [12], 68.7 µM (active) and 50.9 µM (active); in [13], 21.7 µM (active) and 4.04 µM (active). Besides, the call in test [6] and in [7] was inactive.

On to `Cc1ncc(C[n+]2csc(CCO)c2C)c(N)n1`, for which the Potency entry in test [15], in test [3], in test [4], in test [5], in test [16] and in test [17] was “inactive” each time. Besides, the Potency result in test [8], in [9], in test [10], in test [11] and in [12] was “inactive” each time. Further, the compound was classed as inactive in [6] and in test [7].

`O=[N+]([O-])/C=C/c1ccccc1`: the Potency entry in test [15], in test [3], in test [4], in [5], in test [16] and in [17] was “inactive” throughout. In test [11], the Potency result is “inactive”. In test [7], the result was inactive. The Potency in [8] was 24.7 µM (active) and 19.3 µM (active); in [10], 6.97 µM (active) and 12.2 µM (active); in test [12], 31.1 µM (active) and 61.1 µM (active).

As for `CC(C)[C@@H](C(=O)O[C@@H](C#N)c1cccc(Oc2ccccc2)c1)c1ccc(Cl)cc1`, the Potency entry in test [15], in test [3], in test [5], in test [16], in test [8] and in [9] was “inactive” each time. For the same compound, the Potency result in test [11], in test [12] and in test [14] was “inactive” each time. The Potency in test [10] is 27.7 µM (active); in test [13], 5.53 µM (active) and 9.69 µM (active).

As for `O=C(O)CCCOc1ccc(Cl)cc1Cl`, the Potency entry in test [15], in [5], in test [16], in [8], in [9] and in test [10] was “inactive” throughout. In addition, the Potency entry in [11] and in [12] was “inactive” each time.

Regarding `C[CH2][Hg][S]c1ccccc1C(=O)O`, the Potency in test [15] is 13.7 µM (active) and 21.1 µM (active); in test [2] it was 1.54 µM (active) and 3.35 µM (active); in test [3], 2.73 µM (active) and 6.68 µM (active); in [4], 1.93 µM (active) and 6.68 µM (active); in test [5], 43.6 µM (active) and 19 µM (active); in [8] it was 3.44 µM (active) and 6.68 µM (active). Moreover, the Potency in test [10] was 1.72 µM (active) and 1.88 µM (active); in test [12], 12.2 µM (active) and 13.3 µM (active). Further, the Potency result in test [16], in test [9] and in test [11] was “inactive” each time. Further, the max activation in test [18] is -14.1%.

Take `O=C(O)C(F)(F)C(F)(F)C(F)(F)C(F)(F)C(F)(F)F`: the Potency result in test [1], in test [2], in [3], in test [4], in test [5] and in test [16] was “inactive” each time. Further, the Potency entry in test [17], in test [8], in [9], in test [11], in test [12] and in [13] was “inactive” each time. The compound was classed as inactive in test [6] and in test [7].

For `ClCc1ccccc1Cl`, the Potency result in test [15], in test [3], in test [4], in test [5], in test [16] and in [8] was “inactive” each time. Further, the Potency result in [9], in test [10], in test [11], in [12], in test [13] and in test [14] was “inactive” in each case. For the same compound, the call in [6] was inactive.

Turning to `CCNC(=O)NC(=O)/C(C#N)=N/OC`, the Potency entry in test [15], in [3], in [4], in test [5], in test [16] and in test [17] was “inactive” throughout. Besides, the Potency entry in test [8], in test [9], in test [10], in test [11], in test [12] and in test [14] was “inactive” throughout. Also, the outcome in test [6] and in test [7] was inactive.
